Assay outcomes as filed in PubChem BioAssay.
Only some compounds are listed: those with a hit (about 1.5% of all), similar ones and a draw of the others.
MbtI inh – MbtI salicylate synthase inhibitors, primary screen, biochemical, fluorescence intensity; purified MbtI enzyme, fluorescence intensity read-out; inhibition, % (no concentration beside the values); actives 0.89% (n = 100,000); AID 493033, 2011; in the data active = inhibition mostly above about 56%, no sharp cut-off; inactive = mostly below about 77%
MenB inh – M. tuberculosis MenB inhibitors, primary screen, biochemical, absorbance; 1,4-dihydroxy-2-naphthoyl-CoA synthase (Mycobacterium tuberculosis (strain ATCC 25618 / …; MenB enzyme assay, absorbance read-out; inhibition, % (test concentration not listed); actives 0.43% (n = 100,000); in the data active = inhibition above about 21%, passing the limit was not always enough
Polio RdRp inh – poliovirus RdRp elongation inhibitors, primary screen, biochemical, fluorescence polarization, total intensity. Genome polyprotein (Poliovirus type 1 (strain Mahoney)), P03300. poliovirus polymerase elongation; active compounds read low. % elongation, % (compound at 16.7 µg/mL). actives 0.66% (n = 150,000); in the data active = % elongation below about 90%
Target sequence (P03300 1749-2209 limits assumed): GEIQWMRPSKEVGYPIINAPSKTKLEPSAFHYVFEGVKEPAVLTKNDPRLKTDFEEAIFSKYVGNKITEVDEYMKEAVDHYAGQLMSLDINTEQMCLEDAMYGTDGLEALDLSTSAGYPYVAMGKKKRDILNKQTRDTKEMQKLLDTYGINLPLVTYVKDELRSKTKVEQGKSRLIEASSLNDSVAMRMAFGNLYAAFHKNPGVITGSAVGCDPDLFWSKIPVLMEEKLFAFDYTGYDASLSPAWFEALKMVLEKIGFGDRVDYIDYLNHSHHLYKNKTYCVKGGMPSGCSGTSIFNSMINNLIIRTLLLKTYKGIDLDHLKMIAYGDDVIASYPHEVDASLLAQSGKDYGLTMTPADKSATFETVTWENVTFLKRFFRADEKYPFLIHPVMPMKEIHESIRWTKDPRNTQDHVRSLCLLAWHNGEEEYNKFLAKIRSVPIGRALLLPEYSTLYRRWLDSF
AID504770 – growth inhibition of E. coli YBA685, primary screen, V. cholerae RctB inhibitors; actives 0.27% (n = 130,000); z-score (concentration not given with the values); E. coli YBA685 rctB-dependent plasmid, OD600 growth, 3 h; active compounds read low; in the data active = z-score below about -2, passing the limit was not always enough
Numbers without * were called inactive; . = not tested or not shown.

SMILES	MbtI inh	MenB inh	Polio RdRp inh	AID504770
O=c1[nH]nc2c3c(cccc13)-c1ccccc1-2	1	58*	99	1
N#Cc1ccccc1N1C(=O)c2ccccc2S1(=O)=O	.	.	.	-0.7
Cc1c(Cl)cccc1NC(=O)CSc1nc(=O)n(CCN2CCOCC2)c2c1CCCC2	-5	2	98	-0.35
CCCCN(C)C(=O)c1cc2cc3ccc(C)cc3nc2s1	.	.	.	-0.3
O=C(OCc1cc(=O)n2c(n1)sc1ccccc12)c1ccccc1	8	-23	100	0.1
Cc1ccc2nc(COC(=O)/C=C/c3c(C)nn(C4CCS(=O)(=O)C4)c3Cl)cc(=O)n2c1 (configuration not stated)	38	-11	97	-0.05
Cc1ccc(CNc2n[nH]c(=S)s2)cc1	.	.	.	0.5
CCOC(=O)c1ccc(N)cc1	-2	-8	102	0
O=C(Oc1ccc(C=Nc2ccccc2Br)cc1)c1ccccn1	.	.	.	0.65
Cc1nn(-c2ccccc2)c(C)c1CN(C)C(=O)CN1C(=O)COc2ccccc21	1	-12	100	0.1
CC(C)(C)C1(O)C=C(O)C(=O)N1c1cccnc1 (configuration not stated)	.	53*	103	0
COC(=O)c1nnn(CC(=O)Nc2ccccc2)c1C(=O)OC	2	-59	105	0.35
N#Cc1c(N)cc(N)nc1SCc1ccc(Cl)c(Cl)c1	-5	-17	101	0.3
C=CCOn1c(=O)c(-c2ccc(OC)c(OC)c2)[n+]([O-])c2ccccc21	78*	-43	93	-0.5
COc1cccc(C=C2C(=O)N(C)C(=S)N(C)C2=O)c1OC	93*	-76	95	0.75
Cc1nn(C(C)(C)C)c2c1C(c1ccsc1)C1=C(CCCC1=O)N2 (configuration not stated)	-49	.	99	-0.6
O=C(CSc1nnc(Cc2ccccc2)o1)c1ccccc1	-6	7	102	-0.35
COc1ccc(NC(=O)Cn2cc(C#N)c3ccccc32)cc1	-11	-1	99	0.15
Cn1nccc1NC(=O)c1ccc(Cl)c(Cl)c1	0	-20	104	-0.05
Cc1cc(C)nc(SCC(=O)OCN2C(=O)c3ccccc3C2=O)n1	-10	-16	103	-0.65
COC(=O)C(C)N1C(=O)S/C(=C/c2ccc(N3CCCCCC3)o2)C1=O (configuration not stated)	53*	-47	75	-0.4
CC(NC(CC(=O)c1ccc(F)cc1)C(=O)O)c1ccccc1 (configuration not stated)	.	83*	105	-0.5
CCOc1cc(C(C#N)N2CCOCC2)ccc1OC (configuration not stated)	.	.	.	-0.8
COC(=O)c1nn(-c2ccccc2)c(=O)c2c(N)sc(C)c12	76*	-13	73*	-0.7
N[C@@H]1C[C@H]1c1ccccc1	6	36*	99	.
SMILES	MbtI inh	MenB inh	Polio RdRp inh	AID504770
O=C(CNS(=O)(=O)c1ccccc1)Nc1ccc2c(c1)OCO2	4	56*	103	0.8
CCCCOC(=O)Sc1nc2ccccc2o1	91*	-62	97	-0.75
Oc1ccc(/C=N/n2cnn(Cc3ccccc3Cl)c2=S)c(O)c1	27	-50	87*	-0.35
O=S(=O)(Cc1ccccc1)n1ccnc1	.	.	.	-1.2
CCOc1ccccc1C(=O)OCC(=O)Nc1cccc(Cl)c1	3	.	101	-0.05
N/C(=N\O)c1cccc(/C(N)=N/O)n1	.	47*	113	-0.75
COCCCNc1nc2ccc(C(=O)c3ccccc3)cc2n2cnnc12	17	-10	101	-0.1
O=c1c2ccccc2nc2ccccn12	108	-2	101	0.8
CCN(CC)c1ccc(C=C2C(=O)OC(c3ccccc3)OC2=O)cc1 (configuration not stated)	.	-8	115	-0.7
CCOc1ccc(S(=O)(=O)c2cn(Cc3ccc(C)cc3)c3ccc(OC)cc3c2=O)cc1	.	.	90*	.
CN(C)CCC(=O)c1ccccc1	22	.	103	0.5
O=C(O)CCN1CCCC1	-6	8	100	-0.3
NC(=S)N/N=C(/C(=O)c1ccccn1)c1ccccn1	91*	-8	74*	-0.7
O=c1[nH][nH]c(=S)n1C1CCCCC1	57*	4	102	0.2
O=S(=O)(CCc1ccccc1)c1ccccc1	-3	26*	100	1.1
CS(=O)(=O)CS(=O)(=O)NNc1ncc(C(F)(F)F)cc1Cl	57*	-25	104	-0.95
Cc1cccc(CCNC(=O)C2CCN(S(=O)(=O)c3ccc(-n4cnnn4)cc3)CC2)c1	-18	-7	101	-0.75
COC(=O)c1ccc2c(=O)[nH]c(COC(=O)c3cccnc3Nc3ccccc3OC)nc2c1	-2	-6	103	-4*
NC(=S)N1CCCC1	-3	-16	97	0.15
Cc1ccc(-n2c(C)nc3c(cnn3-c3ccccc3)c2=O)cc1	.	.	82*	.
CN(C)c1nc(C2CC2)nc2c1nnn2Cc1ccccc1Cl	7	38*	104	1.9
Cc1ccc(CNC(=O)CC2CCCC2)cc1	0	.	105	0.7
Nc1cc(Cl)c(N2CCOCC2)cc1N1CCOCC1	.	.	.	0.25
OC(COc1ccc2cc(Br)ccc2c1)Cn1cccn1 (configuration not stated)	.	28*	103	0.4
CCN1CCOC(CC(=O)Nc2ccccc2C)C1=O (configuration not stated)	75*	-6	105	0.8
SMILES	MbtI inh	MenB inh	Polio RdRp inh	AID504770
CCOc1cccc(CNCCN2CCOCC2)c1	-2	-46	97	0.35
CNC(=O)c1oc2ccc3c(c2c1C)C(=O)CC1(CCCCC1)O3	38	-15	101	0.3
O=c1c(=Nc2ccccc2O)c(=O)c2ccccc12	.	-8	95	-0.9
COc1ccccc1NS(=O)(=O)c1ccc2oc(=S)n(CN3CCCC3)c2c1	13	-12	103	-0.75
O=C1c2cccc3c(N4CCCCC4)ccc(c23)C(=O)N1c1ccccn1	-2	36*	78	-0.25
CC1CCCCN1C(=O)c1ccccc1NS(=O)(=O)c1ccc(F)cc1 (configuration not stated)	-3	41*	101	-0.1
C=CCN(CC=C)C(=O)C[n+]1cccc(C(N)=O)c1	6	-26	101	0.2
N#CC1=C2SCN(C3CCCCC3)CN2C(=O)CC1c1ccccc1 (configuration not stated)	73*	-13	101	0.5
CCCSc1nc(-c2ccccc2)[nH]c1S(=O)(=O)c1ccc(C)cc1	.	.	-16*	.
COc1ccccc1CN1CCN(C(CC(C)C)c2nnnn2Cc2ccc(F)cc2)CC1 (configuration not stated)	-2	33*	101	-0.45
CCc1c(C)sc(NC(=O)C2CC3CCC2C3)c1C(=O)OC (configuration not stated)	.	-8	88*	0.85
CC(=O)Nc1nc(NC(C)=O)n(-c2ccccc2)n1	17	4	103	2.4
CN(C)C(=S)Nc1ccccc1N1CCOCC1	95*	-11	98	-0.6
O=C(CSc1nnc(-c2ccoc2)c(-c2ccoc2)n1)c1ccc(-c2ccccc2)cc1	61*	20	98	0.15
Cc1cc(C(=O)N/N=C2\C(=O)c3cccc4cccc2c34)c(C)o1	4	-35	102	0
